Screening data (PubChem BioAssay)
CHT inh = inhibits the human high affinity choline transporter; B-score at 10 µM; CHT-expressing cells, membrane potential dye, choline response; active compounds read low; Q9GZV3; AID 488975; 310,000 tested, 0.86% active;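 active means B-score over 3 SD under the library average, and starting fluorescence ratio not unusually high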;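 further: choline stimulus applied at its EC90 after an EC20 pre-addition; B-score computed on integrated fluorescence ratio after choline addition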
AI-2 QS mod = modulators of Vibrio harveyi AI-2 quorum sensing system | Vibrio harveyi JMH597 AI-2 luminescence/OD600 ratio, 9 h; active compounds read low; strain lacks LuxN and CqsS sensors; 0 = neutral-control median | activity change, % at 7.5 µM | 300,000 tested, 0.4% active | AID 2094; in the data active means activity change below about -75%, passing the limit was not always enough;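 further: luminescence divided by OD600 gain over 9 h not by final OD600 alone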
ALR inh = human ALR oxidase inhibition via reduced H2O2; P55789; 290,000 tested, 3.8% active; purified ALR, DTT oxidation, H2O2 HRP-luminol luminescence; inhibition, % (no concentration beside the values);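 active means mean replicate inhibition above about 79%, with every replicate also reaching it, limit read from the data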
CHT PAM = allosteric activators of human choline transporter CHT; Q9GZV3; CHT-expressing cells, membrane potential dye, choline EC20; active compounds read high; LV-AA mutant CHT in HEK293 cells; B-score at 10 µM; 310,000 tested, 0.49% active; AID 488977;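 active means initial fluorescence not abnormally high and integrated response B-score, plate-corrected, over 3 SD above library mean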
PREPL inh = human PREPL enzyme inhibition. AID 2751. inhibition, % at 5.96 µM. Q4J6C6. recombinant PREPL, fluorescence polarization activity-based probe. 320,000 tested, 0.68% active; in the data active means inhibition above about 43%;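 further: 0% = enzyme with DMSO and 100% = wells lacking enzyme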
CHT activ conf = human CHT activation, confirmatory screen | shares compounds with CHT PAM | CHT-expressing cells, membrane potential dye fluorescence (FDSS); % of choline EC20–EC90 response window; HEK293 expressing CHT LV-AA mutant; choline added at its EC20 | activation, % at 10 µM | 2,500 tested, 91% active | AID 504833;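 active means primary screen active, with duplicate mean activation above negative control mean plus 3 SD, cut at about 11% in these data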
HEK293 MP dye = activity in parental HEK293 cells lacking CHT; shares compounds with CHT PAM; membrane potential dye fluorescence (FDSS); measured after EC20 choline addition; ratio readout change at 10 µM, hits read low; 2,500 tested, 62% active;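 active means duplicate-averaged ratio beyond 3 SD from buffer wells, up or down, though filed actives are nearly all decreases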
An asterisk follows results filed as active. A selection: hits, their analogues and other compounds. The true share with any hit is near 5%.

What do the screens show for `CCCCCc1cc(O)c2c(C)cc(=O)oc2c1`?
CHT inh: inactive; AI-2 QS mod: 39.6; ALR inh: -9.1; CHT PAM: inactive; PREPL inh: -2.4

Results for O=C(COc1ccc2c(c1)oc(=O)c1ccccc12)NCC1CCC(C(=O)O)CC1 (stereo unspecified) ?
CHT inh: inactive; AI-2 QS mod: 43.2; ALR inh: -7.5; CHT PAM: 6.32*; PREPL inh: -4.6; CHT activ conf: 31.8*; HEK293 MP dye: -20.4*

How did O=C(c1ccccc1F)N(Cc1ccc2c(c1)OCO2)Cc1cc2cc3c(cc2n2nnnc12)OCO3 do in these assays?
CHT inh: inactive; AI-2 QS mod: 18.6; ALR inh: -15.2; CHT PAM: inactive; PREPL inh: 1.9; CHT activ conf: 14.8*; HEK293 MP dye: inactive

How did c1ccn2c(SCc3ccc4c(c3)OCCO4)nnc2c1 do in these assays?
CHT inh: inactive; ALR inh: 7.1; CHT PAM: inactive; PREPL inh: 14.0

What do the screens show for `Cc1ccc(O)c(-c2[nH]ncc2C(=O)c2ccc(Cl)cc2)c1`?
CHT inh: inactive; AI-2 QS mod: -8.8; ALR inh: 49.8; CHT PAM: inactive; PREPL inh: -31.7

What do the screens show for `N#CC12C(N)=NC3(OCCO3)C1(C#N)C1=C(CCC1)NC2c1ccccc1` (stereo unspecified)?
CHT inh: inactive; AI-2 QS mod: 10.4; ALR inh: -24.8; CHT PAM: inactive; PREPL inh: 10.1

Results for CCc1c(C)sc(NC(=O)c2ccco2)c1C(=O)N1CCOCC1 ?
CHT inh: inactive; AI-2 QS mod: -2.2; ALR inh: 20.0; CHT PAM: inactive; PREPL inh: -0.2

How did Cn1c(=O)[nH]c(=O)c2c1nc(SCCN1CCCCC1)n2Cc1ccccc1 do in these assays?
CHT inh: inactive; AI-2 QS mod: 29.5; ALR inh: -2.5; CHT PAM: 9.92*; PREPL inh: -13.6; CHT activ conf: 57.9*; HEK293 MP dye: -60.9*

How did Cc1ccc(S(=O)(=O)N2CCN(C)CC2)c2nsnc12 do in these assays?
CHT inh: inactive; AI-2 QS mod: 12.3; CHT PAM: inactive; PREPL inh: -3.8

How did Cc1ccc(S(=O)(=O)NCC(=O)OCC(=O)N2CC(C)OC(C)C2)cc1 (stereo unspecified) do in these assays?
ALR inh: -1.3; PREPL inh: 6.4

What do the screens show for `Cc1cccc(Cn2c(N3CCN(CCO)CC3)nc3c2c(=O)[nH]c(=O)n3C)c1`?
CHT inh: inactive; AI-2 QS mod: -0.8; ALR inh: -25.2; CHT PAM: inactive; PREPL inh: 6.7

What do the screens show for `Cc1nc2ccc(S(=O)(=O)NC(C(=O)Nc3nc4ccc(Cl)cc4s3)C(C)C)cc2s1` (stereo unspecified)?
CHT inh: inactive; AI-2 QS mod: 17.6; ALR inh: 9.4; CHT PAM: inactive; PREPL inh: -2.2

Results for CC(C)c1ccc(O)c(NC(=S)NC(=O)c2cccnc2)c1 ?
CHT inh: inactive; AI-2 QS mod: -41.1; ALR inh: 13.6; CHT PAM: inactive; PREPL inh: 4.9

How did Cn1c(=O)[nH]c(=O)c2c1nc(N1CCCCC1)n2CCSc1ncccn1 do in these assays?
CHT inh: inactive; AI-2 QS mod: 17.9; CHT PAM: 8.02*; PREPL inh: -7.5; CHT activ conf: 18.4*; HEK293 MP dye: -24*

Results for CCN(CC)CCN(Cc1cc2ccc(C)c(C)c2[nH]c1=O)C(=S)NCc1ccco1 ?
CHT inh: inactive; AI-2 QS mod: -5.0; ALR inh: -19.4; CHT PAM: inactive; PREPL inh: -14.0; CHT activ conf: 16.3*; HEK293 MP dye: -24.9*
